Potency data for 24 compounds are collected here from PubChem BioAssay AID602366 (National Center for Advancing Translational Sciences (NCATS), 2012).

Results filed as inconclusive are left out. Activity calls are given as the source filed them. Calls follow the shape of the dose curve; as a rule, active = well fitted inhibition curve with a large enough effect; inconclusive = small, poorly fitted or top-dose-only effect; inactive = flat fitted curve, though single readings scatter.

This test is described as follows: qHTS Assay for Inhibitors of Bacillus subtilis Sfp phosphopantetheinyl transferase (PPTase): SAR in B subtilis HM489. Particulars: B. subtilis HM489 whole-cell Sfp-dependent phenotype; series mostly up to 114 µM. From the text:
The covalent attachment of a phosphopantetheinyl (4'-PP) arm to a variety of synthases and other proteins is a key posttranslational protein modification. The 4'-PP is installed on the proteins post-translationally from coenzyme A (CoA) on a conserved serine residue by action of phosphopantetheinyl transferase (PPTase) enzymes. Phosphopantetheinylation is essential for synthase activity, and removal of the PPTase gene precludes natural product synthesis in microorganisms, or in the case of fatty acid biosynthesis, renders the organism unviable. PPTase enzymes belong to a distinct structural superfamily. Within bacteria, these enzymes are grouped into two classes based upon primary structure, the AcpS-Type and Sfp-Type PPTases.
Sfp-type PPTases, corresponding to an activator of surfactin production in Bacillus subtilis, are responsible for modifying type I polyketide and nonribosomal peptide synthases of prokaryotes. Sfp-type PPTases are responsible for the activation of a variety of pathogen-associated virulence factors. Among these compounds are toxins such as mycolactone from Mycobacterium ulcerans, siderophores such as vibriobactin from Vibrio cholerae or mycobactin from Mycobacterium tuberculosis, as well as the mycolic acids which form the waxy cell wall of Mycobacteria. The biosyntheses of these natural products are considered attractive targets for drug design.
In search of small molecule Sfp-PPTase inhibitors, a fluorescence quenching assay was developed for detection of Bacillus subtilis Sfp-PPTase enzymatic activity in a miniaturized high-throughput format. The consensus ybbr acceptor peptide […] was N-terminally labeled with Black Hole Quencher-2 (BHQ-2) and used in combination with rhodamine-labeled coenzyme A as a co-substrate.
Phosphopantetheinyl transfer is a process essential to cellular viability and maintenance. Cellular permeable and stable compounds acting as PPTase inhibitors are anticipated to be antimicrobial agents in organisms with complimenting genotypes. […] This experiment evaluated a series of test compounds for antimicrobial activity with B. subtilis HM489 (genotype: acpS- and sfp+), a strain that contains a targeted lesion in the acpS locus and thus requires a functional Sfp gene product for viability. [Mootz HD, 2001] This strain is expected to be sensitized to cell-permeable Sfp inhibitors.
NIH Chemical Genomics Center [NCGC]
NIH Molecular Libraries Probe Centers Network [MLPCN]
Assay Submitter (PI): Michale Burkart, University of California, San Diego
Bacillus subtilis HM489 is maintained on lysogeny broth (LB) solidified by the addition of 1.5% w/v agar. Single colonies were used to LB medium (2 mL) and shaken overnight at 30 deg C. In the morning, this culture (100 uL) was used to seed a fresh LB medium (10 mL) and was shaken at 30 deg C until the culture OD600 reached 0.5. This culture was diluted 1:100 in fresh LB medium to provide the inoculum below.
Bacterial susceptibility.
LB medium (2 uL) is dispensed into wells of a sterile white 1536-well plate. Test compounds (23 nL) prepared as serial dilutions in DMSO are added to the plate by pintool transfer. Innoculum (2 uL) is added; the plates are covered with a vented Kalypsys assay lid and incubated at 30 deg C. After 5 h, Bac-Titer Glo (4 uL; Promega Corp, Madison, WI) is added to the plates. They are incubated 10 minutes at room temperature and then the luminescence detected in a ViewLux multimodal plate reader.
Take `Cc1ccnc(NC(=S)N2CCCc3ccc(C(F)(F)F)cc32)c1`: the Potency entry is “inactive”.
On to `S=C(Nc1cc(Cl)ccn1)N1CCN(c2cccc(Cl)c2Cl)CC1`, for which the Potency is 8.35 µM (active).
On to `Cc1ccnc(NC(=S)N2CC3CN(c4ncc(C(F)(F)F)cc4Cl)CC3C2)c1` (centres undefined), for which the Potency was 11.8 µM (active).
For the compound `Cc1ccnc(NC(=S)N2CCN(c3cccc(C(F)(F)F)c3)CC2)c1`, the Potency is 10.5 µM (active).
In the case of `Cc1cc(C)nc(NC(=S)N2CC3CN(c4ccc(Cl)cc4C(F)(F)F)CC3C2)c1` (centres undefined), the Potency is 9.37 µM (active).
As for `FC(F)(F)c1cc(N2CCN(C(=S)Nc3cc(Cl)ccn3)CC2)cc(C(F)(F)F)c1`, the figure is 4.18 µM (active).
In the case of `Cc1ccnc(NC(=S)N2CCN(c3cccc(N(C)C)c3)CC2)c1`, the Potency is 46.9 µM (active).
On to `FC(F)(F)c1cccc(N2CCN(C(=S)Nc3cc(C(F)(F)F)ccn3)CC2)c1`, for which the Potency was 10.5 µM (active).
With `CSC(Cc1ccc(Cl)cc1)C(=O)Nc1ccc(Cl)cc1C(=O)O` (centres undefined), the Potency is 26.4 µM (active).
Regarding `Cc1ccnc(NC(=S)N[C@@H]2CCN(c3cccc(C(F)(F)F)c3)C2)c1`, the Potency is 29.6 µM (active).
Turning to `COc1ccnc(NC(=S)N2CCN(c3cccc(Cl)c3Cl)CC2)c1`, the Potency was 8.35 µM (active).
As for `Cc1cc(C)nc(NC(=S)N2CCN(c3ncccc3C#N)CC2)c1`, the entry is “inactive”.
For the compound `Cc1cc(C)nc(NC(=S)N2CCN(c3ccc(F)c(F)c3F)CC2)c1`, the Potency was 21 µM (active).
As for `Cc1cc(C)nc(NC(=S)N2CCN(c3cc(Br)cc(C(F)(F)F)c3)CC2)c1`, the figure is 4.69 µM (active); as for `Cc1ccnc(NC(=S)N2CCN(c3cc(C(F)(F)F)cc(C(F)(F)F)c3)CC2)c1`, 11.8 µM (active).
As for `Cc1cc(C)nc(NC(=S)N2CCN(c3ccc(Cl)cc3Cl)CC2)c1`, the figure is 29.6 µM (active); as for `Cc1ccnc(NC(=S)Nc2cccc(C(F)(F)F)c2)c1`, 10.5 µM (active); as for `Cc1cc(C)nc(NC(=S)N2CCN(c3ccc([N+](=O)[O-])cc3Cl)CC2)c1`, 18.7 µM (active).
As to `COc1ccnc(NC(=S)N2CCN(c3ccc(Cl)cc3Cl)CC2)c1`, the Potency was 10.5 µM (active).
Consider `Cc1ccnc(NC(=S)N2CC3CN(c4cccc(C(F)(F)F)c4)CC3C2)c1` (centres undefined), for which the Potency was 5.27 µM (active).
Take `COc1cccc(NC(=S)N2CCN(c3ccc(Cl)c(Cl)c3)CC2)n1`: the Potency entry is “inactive”.
`COc1ccnc(NC(=S)N2CCN(c3ncc(C(F)(F)F)cc3Cl)CC2)c1`: the Potency is 6.63 µM (active).
As to `Cc1cc(C)nc(NC(=S)N2CCN(c3ccc(Cl)c(Cl)c3)CC2)c1`, the Potency was 26.4 µM (active).
As for `Cc1ccnc(NC(=S)N2CCCN(c3cccc(C(F)(F)F)c3)CC2)c1`, the figure is 4.18 µM (active).
